# Experimental data: PubChem BioAssay (EPA / NIEHS)
# More than one record can exist for a structure, and the calls need not agree. Active and inactive are the calls of the source. How the source made its calls: active means hit-call score of the fitted dose curve at least 0.9, where 1 is the maximum; inactive means score below 0.9.
# What was measured:
# [1] = BSK_CASM3C_SRB: Viability Assessment in the BioMAP Diversity Plus: CASM3C Assay (AID 2283050); conditions: primary human coronary artery smooth muscle cells;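 further: total protein by SRB staining as cytotoxicity measure in parallel cultures; cells exposed to compound for 24 h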
# [2] = read-out: Thrombomodulin, THBD (gene 7056); assay: BSK_CASM3C_Thrombomodulin: BioMAP Diversity Plus: CASM3C Assay for Thrombomodulin Biomarker Activity (AID 2283051); conditions: primary human coronary artery smooth muscle cells; actives raise or lower the signal;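 further: thrombomodulin protein level measured by ELISA 24 h after dosing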
# [3] = read-out: Tissue Factor, F3 (gene 2152); assay: BSK_CASM3C_TissueFactor: BioMAP Diversity Plus: CASM3C Assay for Tissue Factor Biomarker Activity (AID 2283052); conditions: primary human coronary artery smooth muscle cells; actives raise or lower the signal;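 further: cell surface tissue factor protein level read by ELISA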
# [4] = read-out: Interferon-gamma inducible Protein 10 (IP10), CXCL10 (gene 3627); assay: BSK_hDFCGF_IP10: BioMAP Diversity Plus: hDFCGF Assay for Interferon-gamma inducible Protein 10 (IP10) Biomarker Activity (AID 2283053); conditions: primary human foreskin fibroblasts; actives raise or lower the signal
# Outline: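 Primary foreskin fibroblasts, human; 24 h compound exposure; IP-10 by ELISA; bidirectional fit vs DMSO.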
# [5] = read-out: Urokinase-type plasminogen activator receptor (uPAR), PLAUR (gene 5329); assay: BSK_CASM3C_uPAR: BioMAP Diversity Plus: CASM3C Assay for Urokinase-type plasminogen activator receptor (uPAR) Biomarker Activity (AID 2283054); conditions: primary human coronary artery smooth muscle cells; actives raise or lower the signal;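 further: cell-surface uPAR protein level quantified by ELISA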
# [6] = read-out: Vascular cell adhesion molecule 1 (VCAM1), VCAM1 (gene 7412); assay: BSK_CASM3C_VCAM1: BioMAP Diversity Plus: CASM3C Assay for Vascular cell adhesion molecule 1 (VCAM1) Biomarker Activity (AID 2283055); conditions: primary human coronary artery smooth muscle cells; actives raise or lower the signal;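 further: VCAM-1 protein level quantified by ELISA on the cells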
# [7] = read-out: Collagen III, COL3A1 (gene 1281); assay: BSK_hDFCGF_CollagenIII: BioMAP Diversity Plus: hDFCGF Assay for Collagen III Biomarker Activity (AID 2283056); conditions: primary human foreskin fibroblasts; actives raise or lower the signal
# Outline: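 ELISA readout of Collagen III in human dermal (foreskin) fibroblasts, taken 24 h post-treatment. Gain or loss relative to DMSO vehicle fitted in both directions.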
# [8] = read-out: Epidermal growth factor receptor (EGFR), EGFR (gene 1956); assay: BSK_hDFCGF_EGFR: BioMAP Diversity Plus: hDFCGF Assay for Epidermal growth factor receptor (EGFR) Biomarker Activity (AID 2283057); conditions: primary human foreskin fibroblasts; actives raise or lower the signal
# Outline: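 hDFCGF system, primary human foreskin fibroblasts; compound 24 h; EGFR measured by ELISA; DMSO = negative control/baseline; bidirectional fitting.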
# [9] = read-out: Interleukin-8 (IL8), CXCL8 (gene 3576); assay: BSK_hDFCGF_IL8: BioMAP Diversity Plus: hDFCGF Assay for Interleukin-8 (IL8) Biomarker Activity (AID 2283058); conditions: primary human foreskin fibroblasts; actives raise or lower the signal
# Outline: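 IL-8 levels read by ELISA at 24 hours after dosing human skin fibroblast cultures. Parallel SRB staining assessed overt cytotoxicity, and gain or loss of signal was fitted against DMSO control.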
# [10] = BSK_hDFCGF_Proliferation: Cell Proliferation Assessment in the BioMAP Diversity Plus: hDFCGF Assay (AID 2283059); conditions: primary human foreskin fibroblasts;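 further: curves fitted for both rise and fall of signal versus DMSO baseline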
# Outline: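 Primary human foreskin fibroblasts, sub-confluent; […]; 10% TCA fix, 0.1% SRB stain, A560 total protein. Gain/loss fitted bidirectionally vs DMSO control.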
# [11] = read-out: Macrophage colony-stimulating factor (MCSF), CSF1 (gene 1435); assay: BSK_hDFCGF_MCSF: BioMAP Diversity Plus: hDFCGF Assay for Macrophage colony-stimulating factor (MCSF) Biomarker Activity (AID 2283060); conditions: primary human foreskin fibroblasts; actives raise or lower the signal
# Outline: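 M-CSF levels read by ELISA at 24 h post-dosing in human skin fibroblasts. Parallel cultures stained with SRB assessed cytotoxicity at the same time point; response fitted in both directions against the DMSO baseline.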
# [12] = BSK_hDFCGF_SRB: Viability Assessment in the BioMAP Diversity Plus: hDFCGF Assay (AID 2283061); conditions: primary human foreskin fibroblasts;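 further: cells exposed to compound for 24 h before the read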
# Outline: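 Viability was read as total protein: after 10% TCA fixation, wells were stained with 0.1% sulforhodamine B and read at 560 nm. Primary human foreskin fibroblasts were dosed for 24 h, with bidirectional fitting versus DMSO.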
# [13] = read-out: TIMP metallopeptidase inhibitor 1 (TIMP1), TIMP1 (gene 7076); assay: BSK_hDFCGF_TIMP1: BioMAP Diversity Plus: hDFCGF Assay for TIMP metallopeptidase inhibitor 1 (TIMP1) Biomarker Activity (AID 2283062); conditions: primary human foreskin fibroblasts; actives raise or lower the signal
# Outline: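 TIMP-1 measured by ELISA 24 h after chemical dosing of primary human skin fibroblasts, with gain or loss fitted relative to DMSO. Parallel SRB staining (560 nm) monitored overt cytotoxicity.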
# [14] = read-out: Monokine induced gamma interferon (MIG), CXCL9 (gene 4283); assay: BSK_hDFCGF_MIG: BioMAP Diversity Plus: hDFCGF Assay for Monokine induced gamma interferon (MIG) Biomarker Activity (AID 2283063); conditions: primary human foreskin fibroblasts; actives raise or lower the signal
# Outline: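 Human primary foreskin fibroblasts in the hDFCGF system, exposed to test chemical for 24 h; MIG measured by ELISA. Bidirectional curve fitting against DMSO negative control as activity baseline.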
# [15] = read-out: Matrix Metallopeptidase 1 (MMP1), MMP1 (gene 4312); assay: BSK_hDFCGF_MMP1: BioMAP Diversity Plus: hDFCGF Assay for Matrix Metallopeptidase 1 (MMP1) Biomarker Activity (AID 2283064); conditions: primary human foreskin fibroblasts; actives raise or lower the signal
# Outline: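 Primary human foreskin fibroblasts exposed to chemicals for 24 h; MMP1 measured by ELISA. Cytotoxicity tracked by SRB staining in parallel cultures; bidirectional fit relative to DMSO.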
# [16] = read-out: Vascular cell adhesion molecule 1 (VCAM1), VCAM1 (gene 7412); assay: BSK_hDFCGF_VCAM1: BioMAP Diversity Plus: hDFCGF Assay for Vascular cell adhesion molecule 1 (VCAM1) Biomarker Activity (AID 2283065); conditions: primary human foreskin fibroblasts; actives raise or lower the signal;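 on AC50: VCAM-1 protein level quantified by ELISA after 24 h chemical exposure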
# Outline: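 ELISA readout of VCAM-1 on human dermal fibroblast primary cultures, 24 h after chemical exposure. Gain or loss of signal fitted in both directions against DMSO baseline.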
# [17] = read-out: Plasminogen activator inhibitor-1 (PAI1), SERPINE1 (gene 5054); assay: BSK_hDFCGF_PAI1: BioMAP Diversity Plus: hDFCGF Assay for Plasminogen activator inhibitor-1 (PAI1) Biomarker Activity (AID 2283066); conditions: primary human foreskin fibroblasts; actives raise or lower the signal
# Outline: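 Primary dermal fibroblasts (human foreskin), hDFCGF system; compound 24 h; PAI-1 by ELISA; bidirectional fit vs DMSO control.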
# [18] = read-out: Intercellular Adhesion Molecule 1 (ICAM1), ICAM1 (gene 3383); assay: BSK_KF3CT_ICAM1: BioMAP Diversity Plus: KF3CT Assay for Intercellular Adhesion Molecule 1 (ICAM1) Biomarker Activity (AID 2283067); conditions: primary human keratinocytes with fibroblasts; actives raise or lower the signal
# Outline: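 Cell-surface ICAM-1 was measured by ELISA 24 h after dosing primary human skin keratinocytes co-cultured with fibroblasts. Parallel SRB staining tracked overt cytotoxicity. Gain or loss of signal was fitted relative to DMSO.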
# [19] = read-out: Interferon-gamma inducible Protein 10 (IP10), CXCL10 (gene 3627); assay: BSK_KF3CT_IP10: BioMAP Diversity Plus: KF3CT Assay for Interferon-gamma inducible Protein 10 (IP10) Biomarker Activity (AID 2283068); conditions: primary human keratinocytes with fibroblasts; actives raise or lower the signal
# Outline: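 In a primary skin co-culture of keratinocytes and fibroblasts, IP-10 is quantified by ELISA at 24 h after dosing. SRB staining of parallel wells monitors overt toxicity. Curves are fitted both directions against DMSO.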
# [20] = BSK_KF3CT_SRB: Viability Assessment in the BioMAP Diversity Plus: KF3CT Assay (AID 2283069); conditions: primary human keratinocytes with fibroblasts;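 further: total protein by sulforhodamine B staining as a cytotoxicity measure; read 24 h after compound addition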
# Outline: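 Human keratinocyte and foreskin fibroblast co-culture exposed to chemical for 24 h. Total protein measured in parallel cultures by 0.1% sulforhodamine B staining after 10% TCA fixation, read at 560 nm; bidirectional fit relative to DMSO.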
smiles,measurement,setting,value
C#C[C@]1(O)CC[C@H]2[C@@H]3CCc4cc(OC)ccc4[C@H]3CC[C@@]21C,outcome,[1],inactive
same,outcome,[2],inactive
same,AC50,[3],0.016 µM (active)
same,outcome,[4],inactive
same,outcome,[5],inactive
same,outcome,[6],inactive
same,AC50,[7],0.00348 µM (active)
same,AC50,[8],0.016 µM (active)
same,outcome,[9],inactive
same,AC50,[10],4.67 µM (active)
same,outcome,[11],inactive
same,outcome,[12],inactive
same,outcome,[13],inactive
same,outcome,[14],inactive
same,outcome,[15],inactive
same,outcome,[16],inactive
same,AC50,[17],0.016 µM (active)
same,outcome,[18],inactive
same,outcome,[19],inactive
same,outcome,[20],inactive
FC(F)(Br)C(F)(F)C(F)(F)C(F)(F)C(F)(F)C(F)(F)Br,outcome,[1],inactive
same,outcome,[2],inactive
same,outcome,[3],inactive
same,outcome,[4],inactive
same,outcome,[5],inactive
same,outcome,[6],inactive
same,outcome,[7],inactive
same,outcome,[8],inactive
same,outcome,[9],inactive
same,outcome,[10],inactive
same,outcome,[11],inactive
same,outcome,[12],inactive
same,outcome,[13],inactive
same,outcome,[14],inactive
same,outcome,[15],inactive
same,outcome,[16],inactive
same,outcome,[17],inactive
same,outcome,[18],inactive
same,outcome,[19],inactive
same,outcome,[20],inactive
O=P(O)(O)OCCC(F)(F)C(F)(F)C(F)(F)C(F)(F)C(F)(F)C(F)(F)F,outcome,[1],inactive
same,outcome,[2],inactive
same,outcome,[3],inactive
same,AC50,[4],7.21 µM (active)
same,outcome,[4],inactive
same,outcome,[5],inactive
same,outcome,[6],inactive
same,outcome,[7],inactive
same,outcome,[8],inactive
same,outcome,[9],inactive
same,outcome,[10],inactive
same,outcome,[11],inactive
same,outcome,[12],inactive
same,outcome,[13],inactive
same,outcome,[14],inactive
same,outcome,[15],inactive
same,outcome,[16],inactive
same,outcome,[17],inactive
same,outcome,[19],inactive
same,outcome,[20],inactive
CCc1ccc(C(c2ccc(CC)cc2)C(Cl)Cl)cc1,outcome,[1],inactive
same,outcome,[2],inactive
same,AC50,[3],5.97 µM (active)
same,AC50,[4],26.2 µM (active)
same,outcome,[5],inactive
same,outcome,[6],inactive
same,AC50,[7],20 µM (active)
same,outcome,[8],inactive
same,outcome,[9],inactive
same,AC50,[10],4.45 µM (active)
same,AC50,[11],26 µM (active)
same,AC50,[12],13.8 µM (active)
same,AC50,[13],20 µM (active)
same,AC50,[14],31.8 µM (active)
same,AC50,[15],30.1 µM (active)
same,AC50,[16],14.2 µM (active)
same,AC50,[17],12.3 µM (active)
same,outcome,[18],inactive
same,AC50,[19],13.6 µM (active)
same,AC50,[20],29.2 µM (active)
CCCCOCCOCCOC(=O)CCCCC(=O)OCCOCCOCCCC,outcome,[1],inactive
same,outcome,[2],inactive
same,outcome,[3],inactive
same,outcome,[4],inactive
same,outcome,[5],inactive
same,outcome,[6],inactive
same,outcome,[7],inactive
same,outcome,[8],inactive
same,outcome,[9],inactive
same,outcome,[10],inactive
same,outcome,[11],inactive
same,outcome,[12],inactive
same,outcome,[13],inactive
same,outcome,[14],inactive
same,outcome,[15],inactive
same,outcome,[16],inactive
same,outcome,[17],inactive
same,outcome,[19],inactive
same,outcome,[20],inactive
